# Reference: publication PMC5540273 (PLoS ONE, 2017)
# Like-named read-outs stand apart in the source and are kept apart here.
# Key:
# [1] = test system: CHEK1; conditions: concentration: 1 μM, replicates: in singlicate; n = 1
# [2] = test system: CHEK2; conditions: concentration: 1 μM, replicates: in singlicate; n = 1
# [3] = test system: CIT; conditions: concentration: 1 μM, replicates: in singlicate; n = 1
# [4] = test system: CLK1; conditions: concentration: 1 μM, replicates: in singlicate; n = 1
# [5] = test system: CLK2; conditions: concentration: 1 μM, replicates: in singlicate; n = 1
# [6] = test system: CLK3; conditions: concentration: 1 μM, replicates: in singlicate; n = 1
# [7] = test system: CLK4; conditions: concentration: 1 μM, replicates: in singlicate; n = 1
# [8] = test system: CSF1R-autoinhibited; conditions: concentration: 1 μM, replicates: in singlicate; n = 1
# [9] = test system: CSF1R; conditions: concentration: 1 μM, replicates: in singlicate; n = 1
# [10] = test system: CSK; conditions: concentration: 1 μM, replicates: in singlicate; n = 1
# [11] = test system: CSNK1A1L; conditions: concentration: 1 μM, replicates: in singlicate; n = 1
# [12] = test system: CSNK1A1; conditions: concentration: 1 μM, replicates: in singlicate; n = 1
# [13] = test system: CSNK1D; conditions: concentration: 1 μM, replicates: in singlicate; n = 1
# [14] = test system: CSNK1E; conditions: concentration: 1 μM, replicates: in singlicate; n = 1
# [15] = test system: CSNK1G1; conditions: concentration: 1 μM, replicates: in singlicate; n = 1
# [16] = test system: CSNK1G2; conditions: concentration: 1 μM, replicates: in singlicate; n = 1
# [17] = test system: CSNK1G3; conditions: concentration: 1 μM, replicates: in singlicate; n = 1
# [18] = test system: CSNK2A1; conditions: n = 1
# [19] = test system: CSNK2A2; conditions: n = 1
# [20] = test system: T1, CTK; conditions: concentration: 1 μM, replicates: in singlicate; n = 1
# T1 construct: gene MATK
# [21] = concentration: 1 μM, replicates: in singlicate
# 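Note: KINOMEscan kinase panel screen.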
smiles,measurement,setting,value
Cc1cn2c(=O)cc(N3CCOCC3)nc2n1Cc1cccc(Cl)c1Cl [GSK2334006],%Inh,[1],25%
same,%Inh,[2],0%
same,%Inh,[3],17%
same,%Inh,[4],35%
same,%Inh,[5],0%
same,%Inh,[6],11%
same,%Inh,[7],26%
same,%Inh,[8],0%
same,%Inh,[9],5%
same,%Inh,[10],0%
same,%Inh,[11],29%
same,%Inh,[12],48%
same,%Inh,[13],43%
same,%Inh,[14],45%
same,%Inh,[15],17%
same,%Inh,[16],6%
same,%Inh,[17],26%
same,%Inh,[18]; [21],11%
same,%Inh,[19]; [21],18%
same,%Inh,[20],0%
Cc1cccc(-c2nc(-c3ccc(S(C)(=O)=O)cc3)sc2-c2ccncc2)c1,%Inh,[1],0%
same,%Inh,[2],1%
same,%Inh,[3],9%
same,%Inh,[4],0%
same,%Inh,[5],0%
same,%Inh,[6],0%
same,%Inh,[7],11%
same,%Inh,[8],0%
same,%Inh,[9],9%
same,%Inh,[10],8%
same,%Inh,[11],9%
same,%Inh,[12],18%
same,%Inh,[13],16%
same,%Inh,[14],36%
same,%Inh,[15],0%
same,%Inh,[16],20%
same,%Inh,[17],0%
same,%Inh,[18]; [21],0%
same,%Inh,[19]; [21],14%
same,%Inh,[20],0%
COc1cc(Nc2nccc(N3CCC(NC(=O)c4cccc(NC(C)=O)c4)C3)n2)cc(OC)c1OC (centres unmarked) [GSK1379754],%Inh,[1],0%
same,%Inh,[2],19%
same,%Inh,[3],23%
same,%Inh,[4],10%
same,%Inh,[5],3%
same,%Inh,[6],0%
same,%Inh,[7],13%
same,%Inh,[8],0%
same,%Inh,[9],38%
same,%Inh,[10],0%
same,%Inh,[11],4%
same,%Inh,[12],6%
same,%Inh,[13],0%
same,%Inh,[14],0%
same,%Inh,[15],4%
same,%Inh,[16],0%
same,%Inh,[17],8%
same,%Inh,[18]; [21],17%
same,%Inh,[19]; [21],65%
same,%Inh,[20],0%
CCCCCc1nc2c(N)ncnc2n1CCCCC [SKF-97255],%Inh,[1],0%
same,%Inh,[2],0%
same,%Inh,[3],9%
same,%Inh,[4],24%
same,%Inh,[5],14%
same,%Inh,[6],3%
same,%Inh,[7],17%
same,%Inh,[8],0%
same,%Inh,[9],17%
same,%Inh,[10],0%
same,%Inh,[11],0%
same,%Inh,[12],14%
same,%Inh,[13],0%
same,%Inh,[14],3%
same,%Inh,[15],0%
same,%Inh,[16],0%
same,%Inh,[17],6%
same,%Inh,[18]; [21],0%
same,%Inh,[19]; [21],28%
same,%Inh,[20],0%
COc1ccc(Nc2nccc(N3CCC(NC(=O)Nc4cc(C)ccc4C)C3)n2)cc1 (centres unmarked) [GSK1379741],%Inh,[1],0%
same,%Inh,[2],0%
same,%Inh,[3],5%
same,%Inh,[4],14%
same,%Inh,[5],0%
same,%Inh,[6],0%
same,%Inh,[7],0%
same,%Inh,[8],0%
same,%Inh,[9],4%
same,%Inh,[10],0%
same,%Inh,[11],2%
same,%Inh,[12],0%
same,%Inh,[13],0%
same,%Inh,[14],12%
same,%Inh,[15],0%
same,%Inh,[16],0%
same,%Inh,[17],14%
same,%Inh,[18]; [21],0%
same,%Inh,[19]; [21],0%
same,%Inh,[20],0%
O=C(c1ccc(-c2cc(-c3c[nH]nc3-c3ccccn3)ccn2)cc1)N1CCOCC1 [GW812171],%Inh,[1],0%
same,%Inh,[2],0%
same,%Inh,[3],0%
same,%Inh,[4],0%
same,%Inh,[5],0%
same,%Inh,[6],0%
same,%Inh,[7],0%
same,%Inh,[8],12%
same,%Inh,[9],16%
same,%Inh,[10],51%
same,%Inh,[11],0%
same,%Inh,[12],32%
same,%Inh,[13],49%
same,%Inh,[14],17%
same,%Inh,[15],19%
same,%Inh,[16],0%
same,%Inh,[17],0%
same,%Inh,[18]; [21],0%
same,%Inh,[19]; [21],0%
same,%Inh,[20],49%
O=c1cc(N2CCOCC2)nc2n(Cc3cccc(Cl)c3Cl)c(C3CC3)nn12 [GSK2358994],%Inh,[1],15%
same,%Inh,[2],0%
same,%Inh,[3],0%
same,%Inh,[4],27%
same,%Inh,[5],25%
same,%Inh,[6],14%
same,%Inh,[7],0%
same,%Inh,[8],0%
same,%Inh,[9],0%
same,%Inh,[10],8%
same,%Inh,[11],0%
same,%Inh,[12],0%
same,%Inh,[13],7%
same,%Inh,[14],11%
same,%Inh,[15],0%
same,%Inh,[16],5%
same,%Inh,[17],23%
same,%Inh,[18]; 1 µM,16%
same,%Inh,[19]; 1 µM,0%
same,%Inh,[20],0%
